Screens deposited in PubChem BioAssay by National Center for Advancing Translational Sciences (NCATS).
HepG2 tox – counter-screen for TGF-b inhibitors: cytotoxicity in HepG2 cells; Potency, µM (top dose mostly 46.1 µM), inactives show at the top dose activity change, negative = cytotoxicity, most hits filed as cytotoxic; 410,000 tested, 0.76% active; HepG2 CAGA-GFP viability, ATP luminescence, 18 h; AID 588856
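CellTiter-Glo luminescence gave cytotoxicity after 18 hours at 37 degrees C. The cells were HepG2 CAGA-GFP in 1% FBS DMEM, stimulated with 500 pg/mL TGF-beta after compound addition. %Activity was normalised to no-cell wells (complete cell-killing) and DMSO (no toxicity), and curves were fitted and classified.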
HT1080-NT tox – kills 2HG-producing HT-1080-NT fibrosarcoma cells; Potency, µM (titrated, usually from 46.1 µM), inactives show top-dose activity, negative = less viability, usual class: cytotoxic; HT-1080-NT fibrosarcoma viability, CellTiter-Glo ATP luminescence, 48 h; 360,000 tested, 1.6% active;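 also: NT is the 2HG producing partner of a matched IDH1 knockdown line; 0% = DMSO-treated cells and -100% = media-only wells without cells; nearly all actives have a fitted effect of over 55% in size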
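Viability of the 2HG-overproducing fibrosarcoma line after 48 hours of compound exposure at 37 degrees C was determined by luminescence with CellTiter-Glo, and concentration-effect curves were then fitted and categorized.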
TGFb SMAD3 inh – inhibitors of TGF-b signaling. HepG2 CAGA-GFP TGF-b/SMAD3 reporter, GFP fluorescence, 18 h; TGF-beta stimulated, 500 pg/mL final. Potency, µM (series often up to 46.1 µM), inactives show at the top dose activity, negative = inhibition, actives largely listed as inhibitors. 410,000 tested, 1.2% active. AID 588855; also: % is scaled to controls: 0 for no effect and ±100 for the full control effect; nearly all actives have a fitted effect of over 65% in size
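Read-out: total well GFP (ex488/em500-530) summed from mean per-cell fluorescence. Cells: HEPG2 CAGA-GFP, 1% FBS DMEM, 18 h at 37 degrees C with 500 pg/mL final TGF-beta. Unstimulated wells served as the full-inhibition control; stimulated DMSO wells = 0%.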
HT1080 IDH1KD tx – toxicity to HT-1080 IDH1 knockdown cells (counter line); Potency, µM (top dose mostly 46.1 µM), without a hit: top-dose activity, negative = toxicity, actives largely listed as cytotoxic; 360,000 tested, 2% active; HT-1080 IDH1 knockdown viability, ATP luminescence, 48 h;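 also: 0% = DMSO wells and -100% = cell-free medium wells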
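CellTiter-Glo luminescence after 48 h compound exposure at 37 degrees C of IDH1-knockdown HT-1080 cells in 5% FBS RPMI. %Activity scaled between DMSO wells and cell-free media wells, with curves fitted and assigned curve classes.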
KB-3-1 cytotox – KB-3-1 parental cell cytotoxicity; KB-3-1 viability, CellTiter-Glo ATP luminescence, 72 h; Potency, µM (titrated, usually from 46.1 µM), usual class: cytotoxic; 400,000 tested, 1.4% active; AID 1347075; also: % is scaled to controls: 0 for no effect and ±100 for the full control effect; nearly all actives have a fitted effect of over 60% in size
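Parental KB-3-1 viability, qHTS format: 72 h compound exposure, 37 °C; CellTiter-Glo; media-only wells and DMSO plates as controls; concentration-effect fits on corrected data.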
KB-V1 MDR tox – KB-V1 MDR subline cytotoxicity | Potency, µM (series often up to 46.1 µM), most hits filed as cytotoxic | KB-V1 MDR cells viability, CellTiter-Glo, 72 h | 400,000 tested, 3.4% active; also: % is scaled to controls: 0 for no effect and ±100 for the full control effect; nearly all actives have a fitted effect of over 60% in size
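Cells of the MDR subline KB-V1 are plated, dosed with compound at multiple concentrations, and incubated 72 h at 37 degrees C; CellTiter-Glo is then added and luminescence read after 10 min.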
Active calls of the source: *; i = inactive; ? = inconclusive; . = not tested or not shown; ! = not confirmed by another sample. An excerpt weighted towards active compounds, which were near 6.6% of everything screened. Calls follow the shape of the dose curve; as a rule, active = well fitted curve in the direction sought with a large enough effect; inconclusive = small, poorly fitted or top-dose-only effect, or another doubt; inactive = no such curve, though single readings can be large; an effect the other way counts as inactive or inconclusive. Potency is read from the fitted curve at half-maximal effect.

SMILES | HepG2 tox | HT1080-NT tox | TGFb SMAD3 inh | HT1080 IDH1KD tx | KB-3-1 cytotox | KB-V1 MDR tox
CCOC(=O)c1c(N)sc2c(OCC)c(Br)ccc12 | -26.2% | ? | ? | ? | i | i
O/N=C(/C[n+]1ccsc1)c1ccc(I)cc1 | -4.3% | . | -3.3% | . | i | i
S=C(NCCc1ccccc1)Nc1ccccn1 | -17.8% | 3.0% | -6.9% | -1.3% | i | 16.4µM*
CCc1ccc(-n2c(=O)c3cccnc3n2CC(=O)Nc2ccccc2C(F)(F)F)cc1 | 11.2µM* | . | ? | . | . | .
O=C(c1ccc(S(=O)(=O)Nc2cccc(C(F)(F)F)c2)cc1)N1CCN(c2ccccc2O)CC1 | -22.4% | -15.5% | ? | ? | ? | 20.6µM*
CN(c1ccccc1)S(=O)(=O)c1cccc(C(=O)NNC(=O)c2ccccc2)c1 | 19.7% | -11.1% | 0.0% | -21.0% | 20.6µM* | 14.6µM*
O=C(C[n+]1ccccc1Cl)c1ccc2c(c1)CCCC2 | -73.2% | . | -3.9% | . | i | i
Cc1cc(C)cc(N2CCn3c2nc2c3c(=O)n(Cc3c(F)cccc3Cl)c(=O)n2C)c1 | 3.1% | . | -4.7% | . | . | .
CCn1c(SC)nc2c([nH]c3ccccc32)c1=O | -12.7% | . | 3.2% | . | . | .
CCCn1c(=O)c(C(=O)NCc2ccccn2)c(O)c2ccccc21 | -14.5% | -29.8% | 22.4% | ? | i | i
CCCn1c(=O)c(C(=O)NNC(=O)Cc2ccccc2)c(O)c2ccccc21 | -5.5% | -15.9% | -2.7% | -24.3% | i | ?
Cc1ccc(C(=O)NCC(=O)OCC(=O)c2ccc3ccccc3c2)cc1 | -1.5% | . | -2.6% | . | i | i
CCCCN(CCCC)CCNC(=O)Cn1nc(CC)n2c(cc3sccc32)c1=O | -26.3% | . | ? | . | i | i
C[C@@H]1CN([C@@H](C)CO)S(=O)(=O)c2ccc(Br)cc2O[C@@H]1CN(C)C(=O)C1CC1 | -15.5% | 1.7% | 0.3% | -1.7% | i | i
Cc1[nH]c2ccccc2c1C(=O)CN1CCN(C/C=C/c2ccccc2)CC1 | -11.2% | 23.1µM* | -6.2% | ? | ? | ?
COc1ccccc1N(C)S(=O)(=O)c1ccc(C(=O)Nc2cc(OC)c(OC)c(OC)c2)cc1 | -0.8% | -11.0% | 5.3% | -14.5% | 16.4µM* | ?
CC1=C(C(=O)Nc2ccc(C)cc2C)C(CC(C)C)n2nc(SCc3ccccc3C)nc2N1 (configuration not stated) | -17.9% | . | -20.0% | . | i | ?
CCOc1ccc(CNC(=O)c2sc3ncnc(N(C)C4CCCCC4)c3c2C)cc1 | -7.6% | . | ? | . | i | i
CCC1CCCCN1CC(=O)N1CCCc2c1c(=O)oc1ccc(OCc3ccccc3)cc21 (configuration not stated) | -36.5% | . | ? | . | i | i
O=C(Cn1cnc2onc(-c3ccc(F)cc3)c2c1=O)N1CCN(c2ccc(F)cc2)CC1 | -25.3% | . | -28.8% | . | i | i
CCOC(=O)Nc1c(C(=O)OC)[nH]c2cc(OC)ccc12 | -67.8% | -10.9% | ? | -8.3% | 20.6µM* | 23.1µM*
O=C(c1ccc(CNS(=O)(=O)c2cccc(C(F)(F)F)c2)cc1)N1CCOCC1 | -8.9% | 0.0% | -9.0% | -5.7% | i | 13µM*
Oc1ccc(CN2CCCCC2)c2cccnc12 | -59.7% | 3.16µM* | 3.16µM* | 1.41µM* | ? | ?
O=C1CSC(=S)N1Nc1ccccc1 | -1.3% | ? | 13.5% | 5.8µM* | i | i
Cc1ccc(-n2ncc(C(=O)NCCCN3CCCCC3)c2C2CCN(C(=O)OC(C)(C)C)CC2)cc1 | -27.0% | . | -5.8% | . | i | i
SMILES | HepG2 tox | HT1080-NT tox | TGFb SMAD3 inh | HT1080 IDH1KD tx | KB-3-1 cytotox | KB-V1 MDR tox
CC(=O)c1cccc(NS(=O)(=O)c2ccc3[nH]c4c(c3c2)CCCCC4)c1 | -90.0% | . | ? | . | ? | i
Cc1cc(-n2c(C)cc(C(=O)CN3C(=O)C(=O)N(C)C3=O)c2C)no1 | -10.0% | 11.7% | 16.4% | -1.6% | i | i
Cc1cc(N2CCCCC2)nc2ccc(NC(=O)/C=C/c3ccccc3OC(C)C)cc12 | 4.3% | . | 17.2% | . | . | .
O=C(NCc1ccccn1)c1nn(-c2ccccc2Cl)nc1CO | -3.7% | . | 2.4% | . | . | .
Cc1ccc(N=Nc2ccc(O)c3ncccc23)cc1C | -14.4% | ? | 3.2% | ? | ? | i
CCn1c(=O)cc(OCC(=O)N(C)c2cc(Cl)ccc2C)c2ccccc21 | -31.3% | . | ? | . | i | i
COc1cc2nc(N3CCCN(C)CC3)nc(Nc3ccncc3)c2cc1OC | -4.4% | . | ? | . | 13µM* | i
CCN1c2ccccc2-c2nc(SCC(=O)Nc3cccc(C)c3C)ncc2S1(=O)=O | 0.1% | . | -5.0% | . | i | i
COc1ccc(C2=NOC(C(=O)NCc3cccs3)C2)cc1OC (configuration not stated) | 1.1% | ? | 0.0% | 6.51µM* | 4.61µM* | 5.17µM*
Cc1onc(-c2ccccc2)c1C(=O)NNC(=S)NC(=O)/C=C/c1ccccc1 | -12.1% | -12.7% | ? | ? | ? | 2.91µM*
CCCc1nc2ccc(C)cn2c1Cc1ccc(C)cc1 | -21.7% | ? | ? | ? | i | i
O=C(CSc1nc2ccccc2[nH]1)c1ccc2c(c1)OCO2 | -16.8% | ? | -3.1% | 0.7% | i | 18.4µM*
O=C(Cn1cc(SCc2cccc(C(F)(F)F)c2)c2ccccc21)N1CCCCCC1 | -14.3% | . | ? | . | . | .
CSc1cccc(NC(=O)c2ccc(CN3CCc4ccccc4C3)cc2)c1 | -17.2% | -27.1% | 0.0% | ? | ? | ?
Cc1cccc(Nc2nnc(SCC(=O)Nc3cccnc3Cl)s2)c1 | -0.1% | 5.3% | 0.9% | 10.7% | i | 14.6µM*
NC(=S)N/N=C/c1ncc(C(F)(F)F)cc1Cl | -53.0% | 10.3µM* | 4.47µM* | 5.17µM* | i | i
